An excerpt weighted towards active compounds, which were near 0.97% of everything screened.
FadD28 binding: inhibitors of Mycobacterium tuberculosis FadD28 bisubstrate binding; AID 588549; inhibition, % at 12.5 µM; 360,000 tested, 0.22% active; FadD28 bisubstrate probe binding, fluorescence polarization; in the data active means inhibition above about 8.5%, passing the limit was not always enough; inconclusive means no clear call, values can overlap the other calls
TcdB GH inh: TcdB glycohydrolase inhibition; P18177; TcdB glycohydrolase enzymatic assay, plate reader; inhibition, % at 9.99 µM; 350,000 tested, 0.24% active; in the data active means inhibition above about 10%
UGM FP inh: Mtb UDP-galactopyranose mutase inhibition; P9WIQ1; purified UGM, fluorescence polarization probe displacement; inhibition, % at 10 µM; 320,000 tested, 0.06% active; AID 504406; in the data active means inhibition above about 10%, passing the limit was not always enough; inconclusive means no clear call, values can overlap the other calls
Rv3671c inh: inhibitors of M. tuberculosis serine protease Rv3671c. P9WHR9. inhibition, % at 5.96 µM. 320,000 tested, 0.048% active. AID 2606; in the data active means inhibition above about 38%;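 further: extracellular domain of Rv3671c used as enzyme; 0% = enzyme with DMSO and 100% = no enzyme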
BioA inh: inhibitors of Mycobacterium tuberculosis BioA enzyme | AID 602481 | 360,000 tested, 0.096% active | purified M. tuberculosis BioA enzyme, plate reader | inhibition, % at 9.99 µM; in the data active means inhibition above about 40%; inconclusive means no clear call, values can overlap the other calls
RecA splice inh: Mtb RecA intein splicing inhibition; cell-free RecA intein splicing, fluorescence; AID 2221; inhibition, % (no concentration beside the values); P9WHJ3; 290,000 tested, 0.75% active; in the data active means inhibition above about 30%; inconclusive means no clear call, values can overlap the other calls;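 further: 0% = vehicle wells and 100% = reference inhibitor control wells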
Target sequence (P9WHJ3 whole entry, looked up, canonical isoform): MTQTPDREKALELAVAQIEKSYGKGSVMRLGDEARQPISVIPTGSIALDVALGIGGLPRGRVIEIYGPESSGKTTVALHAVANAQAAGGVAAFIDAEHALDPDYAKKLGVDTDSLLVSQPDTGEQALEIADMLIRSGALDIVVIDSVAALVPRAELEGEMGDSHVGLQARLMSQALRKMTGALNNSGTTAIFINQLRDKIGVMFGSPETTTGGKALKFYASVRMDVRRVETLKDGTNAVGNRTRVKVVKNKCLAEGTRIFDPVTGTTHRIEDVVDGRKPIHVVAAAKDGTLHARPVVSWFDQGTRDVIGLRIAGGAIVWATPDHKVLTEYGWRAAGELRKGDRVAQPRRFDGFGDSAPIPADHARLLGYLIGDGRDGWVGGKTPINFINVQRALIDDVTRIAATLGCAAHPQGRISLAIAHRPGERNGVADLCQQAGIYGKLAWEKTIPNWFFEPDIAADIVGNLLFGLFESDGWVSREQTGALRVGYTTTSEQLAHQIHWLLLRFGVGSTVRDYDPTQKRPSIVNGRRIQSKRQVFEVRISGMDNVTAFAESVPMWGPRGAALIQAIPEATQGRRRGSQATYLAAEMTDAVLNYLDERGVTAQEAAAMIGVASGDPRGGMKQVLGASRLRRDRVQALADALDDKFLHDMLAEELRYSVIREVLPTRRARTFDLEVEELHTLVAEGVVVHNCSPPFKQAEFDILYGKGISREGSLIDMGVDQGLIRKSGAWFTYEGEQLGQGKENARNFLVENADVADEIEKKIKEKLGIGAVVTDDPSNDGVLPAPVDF
Numbers without * were called inactive; ? = inconclusive; . = no result shown.

SMILES	FadD28 binding	TcdB GH inh	UGM FP inh	Rv3671c inh	BioA inh	RecA splice inh
CCc1cccc2c(C(=O)COC(=O)c3ccc(O)cc3)c[nH]c12	34*	1	3	-113	0	1
Cc1cc(O)c(C(C)C)cc1N=Cc1cc([N+](=O)[O-])ccc1O	0	0	2	-1	-1	-2
O=[N+]([O-])c1c(Nc2ccccc2O)ccc2nonc12	-2	13*	-2	-3	3	0
Cc1c(O)ccc(NC(=O)/C=C/c2ccccc2)c1C	-1	17*	5	-3	.	.
COc1cc2oc3ccc(C#Cc4ccccn4)cc3c(=O)c2cc1OC	-1	11*	1	-10	-1	1
O=C(Oc1cccc(OC(=O)c2ccco2)c1)c1ccco1	-5	1	5	.	0	49*
CNC(=O)N(O)C1N(/N=C/c2ccc(N(C)C)cc2)C(=S)SC1(C)C (stereo unspecified)	0	10	0	-6	-1	-10
C[C@@H]1CN([C@H](C)CO)C(=O)c2cc(C#Cc3cccnc3)cnc2O[C@H]1CN(C)C(=O)CC1CC1	.	-1	.	.	19	.
COc1ccc(C(=O)Nc2cc(Cl)ccc2C(=O)O)cc1	-15	29*	5	-12	.	0
CN(C)CC#Cc1cccc(-c2nc(C(=O)N[C@@H]3CCN(Cc4ccccc4)C3)cc3c2[C@@H](CCO)N(S(=O)C(C)(C)C)C3)c1 (stereo partly specified)	.	-9	.	.	.	.
COc1ccc(NC(=O)/C(C#N)=C/c2ncc([N+](=O)[O-])n2C)c(OC)c1	-5	1	-7	1	-1	37*
Cc1cc(N2CCCC2=O)cc(C)c1S(=O)(=O)Nc1c(C)nn(C)c1C	-2	42*	1	-3	2	.
O=C(NCc1ccccc1)C1Cc2c(-c3cccc(F)c3)ccnc2O1 (stereo unspecified)	-4	11*	.	.	2	.
Cc1cc(C)c(C2C(C#N)=C(N)Oc3n[nH]c(C)c32)cc1CN1CCCC1 (stereo unspecified)	-1	0	2	5	2	25
CN1C(=O)c2cc(NC(=O)Nc3cccc(Cl)c3)ccc2OC[C@H]2O[C@@H](CC(=O)O)CC[C@@H]21	.	1	.	.	0	.
C[C@@H]1CN([C@H](C)CO)C(=O)c2cc(NC(=O)CCN3CCOCC3)ccc2O[C@H]1CN(C)S(C)(=O)=O	.	0	.	.	0	.
COc1ccc2c3c(n(C)c2c1)[C@H](CO)N(C(=O)C1CCC1)CC31CN(C)C1	.	0	.	.	.	.
Cn1cnc([N+](=O)[O-])c1Oc1ccc2ccccc2c1	-2	.	2	-9	.	36*
COC(=O)c1c(C)oc2ccc(N(C(=O)c3ccncc3)S(=O)(=O)c3ccc4ccccc4c3)cc12	-2	.	1	-14	.	38*
COc1cccc(CN2CCSCC2)c1OC	0	0	2	0	0	-4
CCC(C)NC(=O)c1ccc2c(c1)N(Cc1ccccc1)C(=O)CS2 (stereo unspecified)	-1	1	0	6	.	-1
O=c1oc(-c2ccccc2Cl)nc2ccsc12	-3	.	0	9	2	35*
CN(C)C(=O)c1ccc(N=Nc2c(O)c3ccccc3[nH]c2=O)cc1	0	-1	.	.	0	.
CCN(c1ccccc1)S(=O)(=O)c1ccc(Cl)c(NC(=O)COC(=O)c2cc(O)c3ccccc3c2O)c1	.	.	-1	-133	.	80*
COc1ccc(Cc2c(N)nc(N)nc2N)cc1	0	.	6	-7	-3	0
SMILES	FadD28 binding	TcdB GH inh	UGM FP inh	Rv3671c inh	BioA inh	RecA splice inh
N=c1n(CCN2CCCC2)c2ccccc2n1CC(O)c1ccco1 (stereo unspecified)	0	.	41*	-2	-3	-1
Oc1ccc(C=Nc2ccc3ncccc3c2)c(O)c1	.	.	-2	-6	.	53*
Cn1c2ccccc2c2cc(C(=O)NNC(=O)CCl)sc21	-3	0	5	2	.	33*
Nc1ccc2nc3c(=O)n(CCc4ccccc4)c(=O)[nH]c3nc2c1	-1	1	?	-24	-9	-189
COc1ccc(Nc2c(-c3ccc(C)cc3)nc3cnccn23)cc1	2	2	3	11	.	4
COc1ccc(N=Nc2c(C)[nH][nH]c2=O)cc1	1	0	1	-15	.	.
CC(C)CC#Cc1cnc2c(c1)C(=O)N([C@@H](C)CO)C[C@@H](C)[C@@H](CN(C)C(=O)c1ccc(F)cc1)O2	.	1	.	.	0	.
COc1ccc(NC(=O)Nc2ccc3c(c2)CC(=O)N([C@@H](C)CO)C[C@@H](C)[C@H](CN(C)S(=O)(=O)c2c(C)noc2C)O3)cc1	.	-2	.	.	0	.
Cc1ccc(NC2=C(Cl)C(=O)OC2OC(=O)c2ccco2)c(C)c1 (stereo unspecified)	-5	.	0	-6	1	.
Cc1cc(C(=O)CSc2nc(N)cc(=O)[nH]2)c(C)n1CC1CCCO1 (stereo unspecified)	-3	12*	0	6	-3	.
COc1ccc(CCNC(=O)CSc2nnc(CNc3ccc(Cl)cc3)o2)cc1OC	-5	.	1	1	0	-1
Cc1cccc(/C=N/n2c(C3CCCCC3)n[nH]c2=S)c1	11*	0	2	-7	2	0
COc1ccc(NS(=O)(=O)c2cc(N=Nc3c(O)[nH]c(=O)[nH]c3=O)ccc2Cl)cc1	3	11*	0	9	1	.
COc1ccccc1NC(=O)N[C@@H]1CC[C@@H](CCNS(=O)(=O)c2ccc(C)cc2)O[C@@H]1CO	.	-1	.	.	.	.
CC(C)NC(=O)Nc1ccc2c(c1)C(=O)N(C)[C@H]1CC[C@H](CC(=O)NC3CCCCC3)O[C@H]1CO2	.	.	.	.	9	.
Cc1cc(C)nc(NN2C(=O)/C(=C/c3ccc(O)cc3)SC2=S)n1	0	3	-6	-20	-1	1
Cc1cc2c3c(c1)C1(C(=O)N3C(C)(C)CC2C)C(C#N)=C(N)Oc2n[nH]c(C)c21 (stereo unspecified)	-1	.	1	-4	.	8
O=C(NC(=S)NNC(=O)c1ccccc1F)c1cccnc1	-1	15*	-1	26	-4	4
C[C@H]1CN([C@@H](C)CO)S(=O)(=O)c2ccc(C#Cc3ccc(F)cc3)cc2O[C@@H]1CN(C)C(=O)CN(C)C	.	2	.	.	6	.
Cc1cc(C(=O)Nc2cccc3c2O[C@@H](CN(C)C(=O)Nc2ccccc2)[C@@H](C)CN([C@H](C)CO)C3=O)n(C)n1	.	0	.	.	-1	.
C=CC(C)(C)c1c2occc2c(O)c2ccc(=O)oc12	14*	0	.	1	0	.
C[C@@H]1CN([C@@H](C)CO)C(=O)c2cc(NS(=O)(=O)c3cccs3)ccc2O[C@@H]1CN(C)S(=O)(=O)c1cn(C)cn1	.	-1	.	.	-1	.
O=S(=O)(O)c1cc(O)c2ccc(Nc3ccccc3)cc2c1	24*	1	.	.	1	.
CCOc1ccc(Nc2ccc(N)c(S(=O)(=O)O)c2)cc1	22*	1	.	.	5	.

Compound activity from PubChem BioAssay.
